# From PubChem BioAssay AID743279 (National Center for Advancing Translational Sciences (NCATS), 2014)
# Values joined by “and” are separate entries in the source; they are usually repeats but may differ in a detail not shown here. Identical values can stand only once. Among all 360,000 compounds or so, about 17,000 (4.7%) were called active. About 5% were inconclusive and are not listed. This is one part of a sample in which actives are shown more often than they occur. Values without a mark were called inactive. Rule as the data show it: active = activity change below about -50%; inconclusive = mostly about -30% to -49%; inactive = weaker than that.
# Test: qHTS for Inhibitors of Inflammasome Signaling: IL-1-beta AlphaLISA Primary Screen
# Conditions: THP-1 LPS/ATP IL-1B secretion, 16 h; at 57.5 µM, stronger effect = lower value
# Summary of the method: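 THP-1 cells pretreated 1 hr with compounds (up to 57.5 uM final), then stimulated with LPS (250 ng/mL final) plus ATP (1.25 mM final); secreted IL-1B measured by AlphaLISA after 16 hr, decreased signal indicating inhibition.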
# % is scaled to controls: 0 for no effect and ±100 for the full control effect.
row,SMILES,activity change
1,COc1cccc(-c2sc3ccc(OC)cc3c2-c2ccc(OCCN3CCCCC3)cc2)c1,-3.91%
2,Cc1cc(O)ccc1NC1=CC(=O)CC(C)(C)C1,-0.895%
3,Oc1ccc(-c2nnc(Nc3ccccc3)c3ccccc23)cc1,13.6%
4,OC[C@@H]1CN(Cc2ccc(F)cc2)C[C@H](n2cnc3c(NC4CCCC4)ncnc32)O1,0%
5,COC(=O)Cn1nc(-c2ccccc2)c2cc(Cl)ccc21,-6.25%
6,COc1cc(C(O)c2nc(-c3cccc(C(=O)O)c3)cs2)ccc1F (stereo not given),1.15%
7,COc1cc(C(=O)N(C)Cc2cccc(OC)c2OC)ccc1OCC(=O)Nc1cccc(C(F)(F)F)c1,-57.3% (active)
8,CCOC(=O)[C@]12CCCC=C1N(CCC1=CCCCC1)C(=O)[C@H](CC(=O)N1CCOCC1)C2,12.3%
9,CSc1ncnc2c1ncn2CC(=O)C1CCC2C3CCC4=CC(=O)CCC4(C)C3CCC12C (stereo not given),-64.8% (active)
10,COc1ccc(OC)c(NC(=O)N[C@H](Cc2ccccc2)C(=O)NN)c1,-13.5%
11,O=C(c1ccc(Cl)c(S(=O)(=O)N2CCCCCC2)c1)N1CCN(c2ccc(O)cc2)CC1,-10.9%
12,COC1C(CO)OC(n2cnc3c(=S)nc(N)[nH]c32)C1O (stereo not given),2.88%
13,COc1cc(OC)cc(C2=Cc3ccccc3C(CC(=O)c3ccco3)N2c2ccc(-c3cnc(OC)nc3)cc2)c1 (stereo not given),3.59%
14,COc1ccccc1C(=O)NCCC(=O)NC1=NCCS1,22%
15,COC(=O)c1ccccc1N=NNc1ccc([N+](=O)[O-])cc1,-18.2%
16,CCN(CC(=O)Nc1ccc(NC(C)=O)cc1)C(=O)C1CC(=O)N(c2ccc3c(c2)OCCO3)C1 (stereo not given),-4.3%
17,CCCN(C(=O)COC(=O)CNS(=O)(=O)c1ccc(NC(C)=O)cc1)C1CCS(=O)(=O)C1 (stereo not given),14.5%
18,O=S(=O)(c1ccc(Br)cc1)c1nc(-c2ccccc2)oc1NCc1cccnc1,-18.2%
19,Nn1c(SCC(=O)Nc2nccs2)nnc1-c1ccco1,-6.29%
20,CSCCC(NC(=O)c1ccc(Cl)cc1Cl)C(=O)NNC(=O)c1csc(N2CCOCC2)n1 (stereo not given),-2.31%
21,NS(=O)(=O)c1ccc(NC(=S)Nc2ccc(Br)c(Cl)c2)cc1,-89% (active)
22,Cn1cnnc1Sc1ccc(CN2CCN(C3CCCC3)C(CCO)C2)o1 (stereo not given),0.321%
23,COc1cccc(/C=C2\SC(=S)N(CCCC(=O)N3CCOCC3)C2=O)c1,-22.2%
24,COCCNc1ncnc2c1ncn2[C@H]1CN(CCN2CCOCC2)C[C@@H](CO)O1,1.62%

row,SMILES,activity change
1,COc1ccc(S(=O)(=O)N(C)C)cc1NC(=O)COC(=O)c1n[nH]c2ccccc12,-8.2%
2,Cc1nc2sc3c(c2c(=O)n1NC(=O)CCl)CCCC3,-80.7% (active)
3,O=C1C(Sc2cccc(F)c2)=C[C@@]2(O)CC[C@@H](O)[C@]1(Sc1cccc(F)c1)[C@H]2O,8.29%
4,Clc1cccc(-c2nc(NCC3CCCO3)c3ccccc3n2)c1 (stereo not given),-76.8% (active)
5,O=C(Nc1ccccc1)OCc1cn(-c2ccc(Cl)cc2)nn1,33.8%
6,O=C(NCc1cccnc1)C(=O)Nc1nc(-c2ccccc2)cs1,17.3%
7,O=C(OC1CC2CC1[C@H]1CCCCN1C2=O)N1CCOCC1 (stereo not given in full),7.59%
8,OCCN1CCN(c2ncnc3c2ncn3[C@H]2CN(Cc3ccco3)C[C@@H](CO)O2)CC1,10%
9,COc1ccc(NC(=O)C2(C)Cc3c(-c4cccc(NC(C)=O)c4)ccnc3O2)cc1 (stereo not given),48.5%
10,Cc1ccc(S(=O)(=O)N2CC3C(=O)C[C@@H](c4ccccc4Cl)N(S(=O)(=O)c4ccc(C)cc4)C3CC2c2ccccc2)cc1 (stereo not given in full),-22%
11,O=C1NC[C@H](CCCCN2C[C@H](Cc3ccc(O)cc3)N(CC3CCCCC3)C(=O)C2=O)N(CCc2ccccc2)C1=O,4.81%
12,COc1ccc(C(=O)Nc2ccccc2C(=O)N2CCN(c3ccccc3)CC2)cc1,0%
13,O=C(Cn1cc(C(F)(F)F)ccc1=O)Nc1ccc2c(c1)OCCO2,-6.35%
14,COc1ccc(CCNc2nc(-c3cccc(NC(C)=O)c3)cs2)cc1OC,-53.6% (active)
15,Clc1cc(NC2CCCCC2)ncn1,35.9%
16,O=C(NCc1nnc(SCC(=O)N2CCC(Cc3ccccc3)CC2)o1)c1ccco1,-92.1% (active)
17,Cc1cccc(NC(=S)Nc2ccc3cn[nH]c3c2)c1,-16.5%
18,CC(C)(C)OC(=O)NNc1c2ccccc2nc2ccccc12,-75.9% (active)
19,COc1cc(NC(=O)NCC2CCN(Cc3ccc(C)cc3)CC2)cc(OC)c1OC,-6.99%
20,CCOC(=O)C1=C(COC(=O)[C@H](C)NS(=O)(=O)c2ccccc2F)NC(=O)NC1C (stereo not given in full),-51.3% (active)
21,O=C1CCCN1CCCNC(=S)Nc1ccc(F)c(Cl)c1,4.41%
22,CCOC(=O)c1ccccc1OC(=O)Oc1ccccc1C(=O)OCC,-16.9%
23,Cc1cc2nc(-c3ccc(F)cc3)c(Cc3ccsc3)n2c(C)c1Br,14%
24,Cc1ccc(C)c(NC(=S)NNC(=S)Nc2ccc(C(C)C)cc2)c1,-52.5% (active)

row,SMILES,activity change
1,NS(=O)(=O)c1ccc2nc(NC(=O)C3=COCCO3)sc2c1,4.02%
2,COc1c(O)cccc1-c1nnn(CCC(=O)OCC(=O)c2ccccc2)n1,14.4%
3,Cc1ccc(-c2nc3ccc(Br)cn3c2Cc2ccccc2C(F)(F)F)cc1,16.5%
4,COc1ccc(-c2nc3cnccn3c2NC2CCCCC2)cc1-c1cccc(Cl)c1,-76.6% (active) and -52.7% (active)
5,O=C(NC1CCCCC1)C(c1cc2ccccc2o1)n1c(=O)c(-c2ccco2)nc2ccccc21 (stereo not given),-2.14%
6,Cc1ccc2c(c1)C1CN(C)CCC1N2C(=S)Nc1ccc(OC(F)F)cc1 (stereo not given),-62.4% (active)
7,S=C(Nc1cccc(Cl)c1)Nc1ccc2c(c1)OCCO2,-23.6%
8,CCC1C=C(c2ccccc2)C=CN=C1N(CC)CC (stereo not given),-9.78%
9,COc1ccc(C)cc1N(C(=O)Cn1nnc(-c2ccc(C)o2)n1)C(C(=O)NC1CCCC1)c1ccncc1 (stereo not given),7.77%
10,CC(C)(O)C#Cc1ccc(CNC[C@H]2O[C@@H](n3cnc4c(=O)[nH]c(N)nc43)[C@H](O)[C@@H]2O)s1,0%
11,COc1ccc(C(N)c2csc(NC(=O)Nc3cccc(C(F)(F)F)c3)n2)cc1 (stereo not given),-81.4% (active)
12,CCCCN(C(C)=O)c1ccc2c(c1)C1CC2CCN1Cc1ccccc1 (stereo not given),-22.2%
13,CC1C(=O)Nc2ccccc2N1C(=O)c1c(F)cccc1F (stereo not given),-9.24%
14,COCCNc1ncnc2c1ncn2[C@H]1CN(Cc2ccc(OC)cc2)C[C@@H](CO)O1,-0.989%
15,CC(C)(C)OC(=O)NC(Cc1ccccc1)C(=O)NC(CSC1CCCCO1)C(=O)NN (stereo not given),-12%
16,COC(=O)c1ccc2nc(-c3cccc(Br)c3)c(Cc3ccc(OC)cc3C)n2c1,2.21%
17,CC(C)n1cnc2c(Nc3cccc(Cl)c3)nc(N(CCO)CCCO)nc21,-97.4% (active)
18,NS(=O)(=O)c1ccc(CNC(=O)c2cnccn2)cc1,2.67%
19,CC(C)C[C@@H](CO)N1CCN(Cc2ccc(O)cc2)CCC1=O,0%
20,CN(C)C1CN(Cc2cn(Cc3ccccc3)nn2)S(=O)(=O)C1 (stereo not given),-13.3%
21,O=C(c1ccccc1)N1CCN(c2cc(-c3ccccc3)nc3cc(-c4cccc(Cl)c4)nn23)CC1,15.2%
22,Cc1ccc(-c2nc(-c3ccncc3)no2)c(C)c1,-25.6%
23,CNc1cncc(-c2ccc(NS(C)(=O)=O)cc2)n1,6.32%
24,COC(=O)Cn1cc(/C=C/[N+](=O)[O-])c2ccccc21,-27.5%

row,SMILES,activity change
1,O=S(=O)(c1ccc(Cl)cc1)c1nc(-c2ccco2)oc1N1CCCCC1,-10.9%
2,O=S(=O)(NCCc1ccccn1)c1cc(Cl)cc(Cl)c1O,0%
3,Cc1cc(NC(=O)CSc2nccn2-c2ccc([N+](=O)[O-])cc2)no1,45.3%
4,O=C(c1ccc(N2CCOCC2)c([N+](=O)[O-])c1)N1CCN(S(=O)(=O)c2cccs2)CC1,-0.922%
5,CC(C)(C)c1ccc(/C=C/C(=O)Nc2ncccn2)cc1,0%
6,NC(=S)NN=Cc1ccc(OC(=O)COc2cc(Cl)c(Cl)cc2Cl)cn1,119%
7,COc1cc(NC(=O)c2[nH]cnc2C(N)=O)cc(C(=O)Nc2cccc(C(F)(F)F)c2)c1,-16%
8,CCC(C)(C)c1ccc(OCC(=O)N(C)C)c(C(C)(C)CC)c1,-90.9% (active)
9,CCOc1ccc(CCN2C(=O)c3cccnc3C2=O)cc1OCC,-0.139%
10,COc1cc(S(=O)(=O)Nc2ncn[nH]2)ccc1Cl,8.42%
11,CC(C)n1c(NCc2c[nH]c3ccccc23)nc2ccccc21,-81.7% (active)
12,COc1ccc(C(CNC(=O)c2ccc(OCc3cscn3)cc2)N2CCCC2)cc1 (stereo not given),-24.7%
13,Cc1ccc2c(c1)C(c1ccccc1)N(C(=O)c1ccc(F)cc1)CC(=O)N2 (stereo not given),22.3%
14,COc1ccc(CCNC(=O)CN(c2ccccc2)S(=O)(=O)c2ccccc2)cc1,15.3%
15,COc1ccc(C(=O)ON=C2c3ccccc3-c3ccccc32)cc1OC,0%
16,CN1OC[C@@H]2CN[C@H](c3ccc(-c4ccccc4)cc3)C[C@@H]21,-4.9%
17,O=[N+]([O-])c1ccccc1S(=O)(=O)Nc1cccc2cccnc12,-99.8% (active)
18,Cc1c(C(=O)N2CCCc3ccccc32)oc2ccccc12,3.03%
19,CN[C@H]1C[C@H]2c3cc(Oc4ccccc4C)ccc3CCN2C(=O)[C@H]1[C@H](C)O,-11%
20,CCn1cc(C(=O)NC2CCCCCC2)c(=O)c2cc(S(=O)(=O)N3CCCCC3)ccc21,-14.9%
21,COc1ccc(NS(=O)(=O)c2cccc(C(=O)NCCc3ccc(S(N)(=O)=O)cc3)c2)cc1,6.56%
22,Cc1ccc(Sc2ccc(NC(=O)c3ccc(F)cc3)cc2C#N)cc1,10.9%
23,CC(=O)c1ccc2c(c1)OCCOCCOc1ccc(C(C)=O)cc1OCCOCCO2,0%
